Hits are enriched below; roughly 3.6% of the tested compounds scored in any of these assays.
OvCa metastasis = Primary qHTS assay for Inhibitors of ovarian cancer metastasis using an organotypic tumor microenvironment (TME) model | 46,000 compounds, 0.1% hits | SKOV3ip1-GFP adhesion/invasion on 3D omental model, fluorescence | Potency, µM (series often up to 45.8 µM), inactives show at the highest dose activity change, negative = inhibition, hits mostly inhibitors;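 note: potency is the fitted concentration of half-maximal effect; plate controls were DMSO wells for no effect and tomatine positive control wells for full effect; nearly all actives have a fitted effect of over 65% in size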
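Adhesion/invasion was scored as fixed GFP-labeled SKOV3ip1 cell counts (488/509 nm), normalized to DMSO and tomatine controls. Cancer cells in serum-free medium, with four compound doses (0.36-46 umol/L), sat 2 hr at RT then 16 hr at 37 C on a 48 hr fibroblast/mesothelial/ECM culture.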
S16 F2sN tox = Cell viability qHTS assay in S16 Pmp22-F2sN cells; S16 Pmp22-F2sN Schwann cells viability, CellTiter-Glo, 24 h; Potency, µM (series often up to 57.5 µM), for inactives: at the top dose activity change, negative = cytotoxicity, actives largely listed as cytotoxic; 43,000 compounds, 0.48% hits; note: potency is the fitted concentration of half-maximal effect; % is set by controls: 0 for no effect and ±100 for the full control effect; nearly all actives have a fitted effect of over 65% in size
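Viability was measured by CellTiter-Glo luminescence (15 min, room temperature). This followed 24 h at 37 °C of compound exposure (23 nL pin transfer) in S16 Pmp22-F2sN Schwann cells, 500-1,000 per well.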
HTT-AS act = Primary qHTS for Identification of Small Molecule Activators of Huntingtin-Antisense Promoter Activity; HEK293 HTT-AS promoter firefly luciferase reporter, 24 h; response scale: percent change from vehicle, -100% = no light; Potency, µM (highest dose often 57.5 µM), for the others: top-dose activity change, positive = activation, actives largely listed as activators; 48,000 compounds, 0.24% hits; AID 1508624, 2021; note: potency is the fitted concentration of half-maximal effect; nearly all actives have a fitted effect of over 55% in size
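HEK293 cells carrying firefly luciferase reporters were seeded at 2,500 per well in Opti-MEM and cultured for 24 h. They were then treated with compounds at up to 57.5 uM final for 24 h at 37 degrees C before Dual-Glo luminescence readout.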
PMP22 txn = Cell-based coincidence reporter assay to measure PMP22 gene transcription in S16 Pmp22-F2sN cells - Primary screen; 43,000 compounds, 2% hits; S16 Pmp22-F2sN Schwann cells (luciferase reporters placed in the Pmp22 gene), FLuc/NLuc coincidence luminescence, 24 h; Potency, µM (titrated, usually from 57.5 µM), inactives show at the highest dose activity change, negative = inhibition, usual class: inhibitors; active = clear falling dose curves in both reporters; inconclusive = both reporters move, but less clearly or upward; inactive = either reporter flat; the % is the NLuc reporter signal; note: potency is the fitted concentration of half-maximal effect; % is set by controls: 0 for no effect and ±100 for the full control effect
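Luminescent read-out of sequential FLuc and NLuc signals from a reporter embedded in the Pmp22 3' UTR of S16 Schwann cells, taken after 24 h compound exposure at 37C; compounds reducing both signals score as inhibitors of expression.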
pS6 MEF inh = Acumen qHTS Assay for Inhibitors of the mTORC1 Signaling Pathway in MEF (Tsc2-/-, p53-/-) Cells: Sytravon; Tsc2-/- p53-/- MEF, phospho-rpS6 immunofluorescence/PI, 24 h; Potency, µM (doses to about 38.3 µM), for inactives: at the highest dose activity change, negative = inhibition, actives largely listed as inhibitors; 44,000 compounds, 0.78% hits;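 note: potency is the fitted concentration of half-maximal effect; plate controls were DMSO for no effect and rapamycin for full effect; nearly all actives have a fitted effect of over 50% in size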
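Immunofluorescence of rpS6 phosphorylation in Tsc2-/-, p53-/- MEFs after 24 h compound exposure, normalized to propidium iodide signal. Activity is expressed as % positive cells, thresholded with 7.5 nM rapamycin.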
HTT prom inh = Primary qHTS for Identification of Small Molecule Inhibitors of Huntingtin Promoter Activity; HEK293 HTT promoter firefly luciferase reporter, 24 h; Potency, µM (titrated, usually from 57.5 µM), for inactives: at the top dose activity change, negative = inhibition, most hits filed as inhibitors; 48,000 compounds, 0.93% hits; AID 1508623, 2021; note: potency is the fitted concentration of half-maximal effect; nearly all actives have a fitted effect of over 50% in size
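Firefly luciferase signal from promoter-reporter HEK293 cells was scaled between vehicle (0%) and zero RLU (-100%). Compounds were tested at final concentrations of up to 57.5 uM over 24 h at 37 degrees C. PTC124 at 50 uM final served as control inhibitor.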
NLuc saturating = Biochemical NLuc saturation counterscreen for small molecule modulators of PMP22 gene expression - Nano-Glo assay; shares compounds with PMP22 txn; Secreted NLuc enzyme (filtered S16 cell medium), Nano-Glo luminescence; Potency, µM (titrated, usually from 57.5 µM), for the others: at the top dose activity change, negative = inhibition, actives largely listed as inhibitors; 690 compounds, 4% hits; note: potency is the fitted concentration of half-maximal effect; % is set by controls: 0 for no effect and ±100 for the full control effect
NLuc Km counter = Biochemical coelenterazine-based NLuc counterscreen for small molecule modulators of PMP22 gene expression - Km assay; shares compounds with PMP22 txn; secreted NLuc enzyme, coelenterazine luminescence, Km conditions; Potency, µM (highest dose often 57.5 µM), for the others: at the highest dose activity change, negative = inhibition, usual class: inhibitors; 690 compounds, 5% hits; AID 1508639, 2021; note: potency is the fitted concentration of half-maximal effect; % is set by controls: 0 for no effect and ±100 for the full control effect
FLuc counter = Biochemical FLuc counterscreen for small molecule modulators of PMP22 gene expression | shares compounds with PMP22 txn | purified P. pyralis FLuc, luminescence, 10 min | Potency, µM (highest dose often 57.5 µM), inactives show at the top dose activity, negative = inhibition, usual class: inhibitors | 690 tested, under 10 active; note: % of control where 0% means no effect
Target sequence (P08659 whole entry, looked up): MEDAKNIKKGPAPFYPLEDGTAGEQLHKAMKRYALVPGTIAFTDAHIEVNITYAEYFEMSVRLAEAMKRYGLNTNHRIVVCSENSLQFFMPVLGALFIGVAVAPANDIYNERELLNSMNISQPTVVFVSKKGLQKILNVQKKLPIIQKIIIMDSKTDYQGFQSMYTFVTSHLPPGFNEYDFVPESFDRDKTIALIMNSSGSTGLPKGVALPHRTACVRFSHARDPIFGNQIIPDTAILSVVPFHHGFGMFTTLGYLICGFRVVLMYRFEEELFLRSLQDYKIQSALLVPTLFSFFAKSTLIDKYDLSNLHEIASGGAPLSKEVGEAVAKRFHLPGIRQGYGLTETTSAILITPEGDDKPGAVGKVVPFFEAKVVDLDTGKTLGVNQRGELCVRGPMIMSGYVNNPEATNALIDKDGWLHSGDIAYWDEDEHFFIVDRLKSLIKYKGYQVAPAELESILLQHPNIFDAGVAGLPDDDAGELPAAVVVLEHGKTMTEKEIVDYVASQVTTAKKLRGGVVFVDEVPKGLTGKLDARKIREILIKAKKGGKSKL
S16 F2sN tox cnf = Cell viability qHTS assay in S16 Pmp22-F2sN cells - Confirmatory screen | shares compounds with PMP22 txn | 690 compounds, 7% hits | Potency, µM (series often up to 57.5 µM), for inactives: at the highest dose activity change, negative = viability loss, most hits filed as cytotoxic | S16 Schwann cells viability, CellTiter-Glo ATP luminescence, 24 h; note: potency is the fitted concentration of half-maximal effect; % is set by controls: 0 for no effect and ±100 for the full control effect
PMP22 txn conf = Cell-based coincidence reporter assay to measure PMP22 gene transcription in S16 Pmp22-F2sN cells - Confirmatory screen; shares compounds with PMP22 txn; S16 Schwann cells Pmp22-F2sN, dual luciferase, 24 h; Potency, µM (series often up to 57.5 µM), inactives show at the top dose activity change, negative = inhibition, usual class: inhibitors; 690 compounds, 22% hits; AID 1508646, 2021; active = clear falling dose curves in both reporters; inconclusive = both reporters move, but less clearly or upward; inactive = either reporter flat; the % is the FLuc reporter signal; note: potency is the fitted concentration of half-maximal effect
PMP22 prot conf = Cell-based HiBiT reporter assay to measure PMP22 protein expression in S16 Pmp22-HiBiT cells - Confirmatory screen | 95 tested, under 10 active | AID 1508647, 2021 | S16 Schwann cells Pmp22-HiBiT, luminescence, 48 h | Potency, µM (top dose mostly 27.9 µM), for inactives: top-dose activity change, negative = inhibition, most hits filed as inhibitors | shares compounds with PMP22 txn
Target sequence (P25094 whole entry, looked up): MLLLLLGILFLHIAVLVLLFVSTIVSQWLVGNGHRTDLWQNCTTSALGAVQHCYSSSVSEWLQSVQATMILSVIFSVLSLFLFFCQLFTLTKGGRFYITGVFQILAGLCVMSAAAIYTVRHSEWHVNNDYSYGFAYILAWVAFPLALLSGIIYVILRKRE
* = called active by the depositor; i = inactive; ? = inconclusive; / = no result given. Unless noted, calls come from the whole dose curve; as a rule, active = well fitted curve in the direction sought with a large enough effect; inconclusive = small, poorly fitted or top-dose-only effect, or another doubt; inactive = no such curve, though single readings can be large; an effect the other way counts as inactive or inconclusive.

SMILES | OvCa metastasis | S16 F2sN tox | HTT-AS act | PMP22 txn | pS6 MEF inh | HTT prom inh | NLuc saturating | NLuc Km counter | FLuc counter | S16 F2sN tox cnf | PMP22 txn conf | others
Cc1cc(C)c(S(=O)(=O)N2CCN(Cc3nc4ccc(C)cc4o3)CC2)c(C)c1 | -21.4% | -11.4% | -18.1% | ? | 31.7% | ? | / | / | / | / | /
Cc1nnc(N2CCCC(C(=O)Nc3ccccc3C(F)(F)F)C2)c2nn(-c3ccccc3)c(C)c12 (centres undefined) | ? | 28.2µM* | -31.4% | 12.6µM* | -7.9% | ? | -19.0% | -2.5% | 4.3% | ? | ?
COc1ccc(CCNc2ncnc3onc(C)c23)c(OC)c1 | 3.8% | ? | -84.1% | 4.01µM* | 0.7% | 1.26µM* | -17.5% | 4.4% | -17.2% | ? | 3.96µM*
Cc1ccc(CNC(=O)Cn2c(=O)n(Cc3ccccc3)c(=O)c3sc4ccccc4c32)cc1 | 32.3% | 4.5% | -15.2% | 13.4µM* | 0.9% | -7.2% | -1.1% | 7.0% | 8.6% | -19.5% | 19.3µM*
CNC(=O)c1ccc(C)c(-n2c(C)cc(OCc3ccc(F)cc3F)c(Br)c2=O)c1 | 5.3% | / | 1.8% | / | / | -7.9% | / | / | / | / | /
CC(=O)OCC(=O)[C@@]12OC(C)(C)O[C@H]1C[C@H]1[C@@H]3C[C@H](F)C4=CC(=O)C=C[C@]4(C)[C@@]3(F)[C@@H](O)C[C@@]12C | 25.4% | / | 0.6% | / | / | 5.8% | / | / | / | / | /
O=[N+]([O-])c1cn2c(n1)OC[C@@H](OCc1ccc(OC(F)(F)F)cc1)C2 | 1.8% | / | -13.2% | / | / | -9.3% | / | / | / | / | /
CCCCCOc1ccc(/C=C/C(=O)Nc2sc(C(C)=O)c(C)c2C(=O)OCC)cc1OC | 20.0% | 19.0% | 2.8% | 7.51µM* | -10.3% | 5.4% | 0.6% | -1.0% | -2.5% | 4.6% | -6.8%
COc1cccc(NC(=O)N(Cc2c[nH]c3ccccc23)C2CCCCCC2)c1 | 0.5% | -26.3% | -13.0% | 20µM* | -11.9% | -2.7% | 15.3µM* | ? | 1.5% | 14.4% | ?
CCCN1CCN(CCCNC(=O)Cn2c(-c3cccs3)cc3cc(Cl)ccc32)CC1 | ? | ? | -26.6% | 10.6µM* | -0.3% | ? | 0.7% | -2.7% | 1.8% | ? | ?
COc1ccc(-c2c(C)nn3c(N4CCN(c5ccccc5)CC4)cc(C)nc23)cc1OC | -0.3% | -12.7% | -10.1% | 17µM* | -12.5% | -5.1% | ? | ? | -4.1% | -16.0% | ?
Cc1c(C(=O)NCc2cccc(Cl)c2)sc2nc[nH]c(=O)c12 | 6.0% | -3.7% | -18.9% | ? | -14.4% | -12.4% | ? | -17.8% | -1.0% | ? | 13.3%
CCc1ccc(-c2nc(CN3CCC(C(=O)NCCc4ccc(Cl)cc4)CC3)c(C)o2)cc1 | 4.5% | 15.8% | -2.5% | 16.3µM* | -3.7% | -2.7% | -7.3% | 1.8% | -12.9% | ? | ?
O=C(NC[C@H](O)CO)c1ccncc1Nc1ccc(I)cc1F | 17.5% | / | -16.2% | / | / | -14.8% | / | / | / | / | /
COC(=O)c1ccccc1NC(=O)c1nc(S(=O)(=O)Cc2cccc(C)c2)ncc1Cl | -13.9% | ? | 0.1% | 5.32µM* | -26.5% | 3.6% | -18.9% | 3.85µM* | -16.0% | ? | 7.27µM* | PMP22 prot conf=-17.5%
Cc1ccc(C)c(N2CCN(CCCNC(=O)Cn3c(-c4cccs4)cc4ccccc43)CC2)c1 | ? | ? | -39.7% | 13.4µM* | ? | ? | -3.9% | -4.5% | -1.3% | ? | ? | PMP22 prot conf=14.7%
COCCNc1nc2c(c(=O)n(C)c(=O)n2C)n1Cc1c(F)cccc1Cl | 6.5% | ? | -29.9% | 12.6µM* | -1.1% | ? | 1.1% | -2.1% | 3.6% | 10.6% | -9.1%
CCOC(=O)c1ccc(N2C(=O)c3n[nH]c(-c4cccs4)c3C2c2ccc(O)c(OC)c2)cc1 (centres undefined) | i | ? | -64.6% | 16µM* | ? | ? | ? | ? | -9.4% | -18.5% | ?
COC(=O)c1ccc(O)c2ncc(-c3ccc(C(=O)N4CCN(C)CC4)cc3)cc12 | / | / | / | / | / | -16.9% | / | / | / | / | /

Source: PubChem BioAssay (National Center for Advancing Translational Sciences (NCATS))
